Values joined by “and” are separate entries in the source; they are usually repeats but may differ in a detail not shown here. Equal values may be shown once. Inconclusive results are not listed. The source holds several records for some structures; these can differ, active in one and inactive in another. Active and inactive are the calls of the source. Calls follow the shape of the dose curve; as a rule, active = well fitted cell-killing curve with a large enough effect in the repeat runs; inconclusive = weak or mixed curves, or effect the other way; inactive = flat fitted curve, though single readings scatter.

Results on 40 compounds are retold here after PubChem BioAssay (Tox21).
% is scaled to controls: 0 for no effect and ±100 for the full control effect; potency is read from the fitted curve at half-maximal effect.

This experiment is described as follows: qHTS assay to identify small molecule agonists of the estrogen receptor beta (ER-beta) signaling pathway - cell viability counter screen (AID 1259380). Also: nearly all actives have a fitted effect of over 30% in size. The conditions noted are these: ER-beta-bla HEK293T viability, CellTiter-Glo luminescence, 16 h; series mostly up to 92.4 µM; activity change, negative = cytotoxicity: at the top concentration. From the text:
National Center for Advancing Translational Sciences [NCATS]
NIH Chemical Genomics Center [NCGC]
U.S. Environmental Protection Agency [EPA]
National Institutes of Environmental Health Sciences [NIEHS]
National Toxicology Program [NTP]
U.S. Food and Drug Administration [FDA]
Estrogen receptor (ER), a nuclear hormone receptor, plays an important role in development, metabolic homeostasis and reproduction. Two subtypes of ER, ER-alpha and ER-beta, have similar expression patterns with some uniqueness in both types. Endocrine disrupting chemicals (EDCs) and their interactions with steroid hormone receptors like ER causes disruption of normal endocrine function. To identify the compounds that activate ER signaling, an ER beta-UAS-bla GripTite cell line (Life Technologies, Madison, WI, USA) containing a beta-lactamase reporter gene under the control of an UAS response element was used to screen Tox21 10K compound library. The cytotoxicity of the Tox21 compound library against the ER-beta-bla cell line was tested in parallel by measuring the cell viability using CellTiter-Glo assay in the same wells.
Tox21 Assay Protocol Summary:
ER-beta-UAS-bla HEK293T cells were dispensed at 2,000 cells/5 uL of assay medium containing 2% charcoal stripped FBS per well into black wall/clear-bottom 1536-well plates using a Multidrop Combi (ThermoFisher Scientific, Waltham, MA) dispenser. After the assay plates were incubated at a 37C and 5% CO2 for 6 hr, 23 nL of compounds dissolved in DMSO, positive controls or DMSO only was transferred to the assay plate by a Pintool station (Kalypsys, San Diego, CA). The plates were incubated at 37C and 5% CO2 for 16 hr. Then 1 uL of LiveBLAzerTM B/G FRET substrate was added using a BioRAPTR FRD (Flying Reagent Dispenser, Aurora Discovery, San Diego, CA) and then the plates were incubated at room temperature for 2 hours, and fluorescence intensity was measured by an Envision plate reader (PerkinElmer, Shelton, CT). For cell viability readout that measures cytotoxicity, 4 uL/well of CellTiter-Glo reagent was added into the assay plates using a FRD. After 30 min incubation at room temperature, the luminescence intensity in the plates was measured using a ViewLux (PerkinElmer) plate reader.
For the compound `CC(O)CCO` (stereo not given), the Potency entry was “inactive”.
On to `N[C@@H](Cc1ccc(N(CCCl)CCCl)cc1)C(=O)O`, for which the “activity change, negative = cytotoxicity” value was -2.23% [at 42.5 µM] (inactive).
`CN(C)c1ccc(C(=O)c2ccc(N(C)C)cc2)cc1`: the “activity change, negative = cytotoxicity” value was -7.93% (inactive).
In the case of `O=[N+]([O-])c1c(Cl)c(Cl)c(Cl)c(Cl)c1Cl`, the Potency result is “inactive”.
Take `Oc1cc(Cl)c(Cl)cc1Cl`: the Potency result is “inactive”.
In the case of `CN(C)C(=O)Nc1ccc(Cl)cc1`, the Potency entry was “inactive”.
Turning to `c1nc[nH]n1`, the “activity change, negative = cytotoxicity” value is 3.51% (inactive).
For `COP(=S)(OC)Oc1cc(Cl)c(Cl)cc1Cl`, the Potency entry was “inactive”.
Same read-out and setting: under `ClC1C(Cl)C(Cl)C(Cl)C(Cl)C1Cl` (stereo not given) stands “inactive and 27.3 µM (active) and 54.5 µM (active)”; under `NNC(=S)NN`, 30.6 µM (active).
Still for that read-out and setting: under `c1ccc(N=Nc2ccccc2)cc1` stands “inactive”; under `Nc1ccc(Cl)c(Cl)c1`, “inactive”; under `CC1(C)C(C=C(Cl)Cl)C1C(=O)OC(C#N)c1cccc(Oc2ccccc2)c1` (stereo not given), “inactive”.
On to `Cc1ccc2c(c1N)C(=O)c1ccccc1C2=O`, for which the Potency is 30.3 µM (active).
With `CC(C)NC(C)C`, the “activity change, negative = cytotoxicity” value was 9.29% (inactive).
On to `CCN(CC)C(=O)SCc1ccc(Cl)cc1`, for which the Potency entry is “inactive”.
The same measure, in the same setting: the same measure for `NC(=S)Nc1ccccc1`: 44 µM (active) and inactive; for `Nc1ccc(-c2ccccc2)cc1`: 19.9 µM (active) and inactive; for `NCc1cccnc1`: “inactive”.
On to `CCC(=O)O[C@H]1CC[C@H]2[C@@H]3CCC4=CC(=O)CC[C@]4(C)[C@H]3CC[C@]12C`, for which the Potency was 68.6 µM (active).
Same read-out and setting: the same measure for `Nc1c(Cl)cc([N+](=O)[O-])cc1Cl`: 61.5 µM (active) and 27.3 µM (active).
Regarding `C[C@]12CCC(=O)C(O)=C1CC[C@@H]1[C@@H]2CC[C@]2(C)C(=O)CC[C@@H]12`, the Potency was 24.3 µM (active).
On the same count and under the same terms, the same measure for `CCN(CC)C(=O)/C(Cl)=C(\C)OP(=O)(OC)OC`: “inactive”; for `CC(C)Oc1cc(-n2nc(C(C)(C)C)oc2=O)c(Cl)cc1Cl`: “inactive”.
Turning to `Cc1cc(C)cc(C)c1`, the Potency entry is “inactive”.
Take `COP(=O)(OC)OC`: the “activity change, negative = cytotoxicity” value is -0.497% (inactive).
On to `CNC(=O)Oc1cccc2c1OC(C)(C)O2`, for which the Potency entry is “inactive”.
On the same count and under the same terms, under `c1ccc(-c2cccc(-c3ccccc3)c2)cc1` stands 19.5 µM (active) and 30.6 µM (active).
On to `O=c1oc2ccccc2c(O)c1C(CC(O)c1ccc(-c2ccc(Br)cc2)cc1)c1ccccc1` (stereo not given), for which the “activity change, negative = cytotoxicity” value is -2.91% [at 42.5 µM] (inactive).
Consider `CCOC(=S)S`, for which the Potency was 10.3 µM (active).
On the same count and under the same terms, under `C=CC(=O)OCCO` stands “inactive”.
On to `CCOC(=O)C(C)OC(=O)c1cc(Oc2ccc(C(F)(F)F)cc2Cl)ccc1[N+](=O)[O-]` (stereo not given), for which the “activity change, negative = cytotoxicity” value was 2.25% (inactive).
Consider `Brc1ccc(Oc2cc(Br)c(Br)cc2Br)c(Br)c1`, for which the Potency is 30.6 µM (active).
Still for that read-out and setting: the same measure for `CCOCN(C(=O)CCl)c1c(C)cccc1CC`: 48.6 µM (active); for `CC(C)C(=O)OCC(C)(C)C(OC(=O)C(C)C)C(C)C` (stereo not given): “inactive”.
Consider `Oc1c(Cl)c(Cl)c(Cl)c(Cl)c1Cl`, for which the “activity change, negative = cytotoxicity” value is -6.4% (inactive).
`Cc1ccc(OP(=O)(Oc2ccc(C)cc2)Oc2ccc(C)cc2)cc1`: the Potency is 68.5 µM (active).
On the same count and under the same terms, under `O=C(CCl)c1ccccc1` stands “inactive”.
As to `CC(C)(OOC(C)(C)c1ccccc1)c1ccccc1`, the “activity change, negative = cytotoxicity” value is 8.67% (inactive).
Regarding `Oc1cc(Cl)ccc1Oc1ccc(Cl)cc1Cl`, the Potency is 39.5 µM (active).
